The values that follow come from PubChem BioAssay.

A short description of assay [1]: Her2 expression decrease, cell viability multiplex – SKBR3 breast tumor cells, AlphaScreen, ATP viability, primary screen (AID 461;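 active means Her2 level under about 52% in both replicate screens, with viability over 70% of control, limit read from the data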;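 on Her2 level: lower value means less Her2 protein in the cells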;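 on viability: percent of carrier control wells set as 100% viability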). The settings on record: SKBR3 Her2 protein level, 18-24 h, measured here: SKBR3 viability, ATP luminescence, at 10 µM.
The target of assay [2] is Receptor tyrosine-protein kinase erbB-2 (Homo sapiens) (UniProt P04626). The assay is described as above. The following applies: 18-24 h, at 10 µM, stronger effect = lower value.
Chain of Receptor tyrosine-protein kinase erbB-2 (Homo sapiens) (P04626 whole entry, looked up): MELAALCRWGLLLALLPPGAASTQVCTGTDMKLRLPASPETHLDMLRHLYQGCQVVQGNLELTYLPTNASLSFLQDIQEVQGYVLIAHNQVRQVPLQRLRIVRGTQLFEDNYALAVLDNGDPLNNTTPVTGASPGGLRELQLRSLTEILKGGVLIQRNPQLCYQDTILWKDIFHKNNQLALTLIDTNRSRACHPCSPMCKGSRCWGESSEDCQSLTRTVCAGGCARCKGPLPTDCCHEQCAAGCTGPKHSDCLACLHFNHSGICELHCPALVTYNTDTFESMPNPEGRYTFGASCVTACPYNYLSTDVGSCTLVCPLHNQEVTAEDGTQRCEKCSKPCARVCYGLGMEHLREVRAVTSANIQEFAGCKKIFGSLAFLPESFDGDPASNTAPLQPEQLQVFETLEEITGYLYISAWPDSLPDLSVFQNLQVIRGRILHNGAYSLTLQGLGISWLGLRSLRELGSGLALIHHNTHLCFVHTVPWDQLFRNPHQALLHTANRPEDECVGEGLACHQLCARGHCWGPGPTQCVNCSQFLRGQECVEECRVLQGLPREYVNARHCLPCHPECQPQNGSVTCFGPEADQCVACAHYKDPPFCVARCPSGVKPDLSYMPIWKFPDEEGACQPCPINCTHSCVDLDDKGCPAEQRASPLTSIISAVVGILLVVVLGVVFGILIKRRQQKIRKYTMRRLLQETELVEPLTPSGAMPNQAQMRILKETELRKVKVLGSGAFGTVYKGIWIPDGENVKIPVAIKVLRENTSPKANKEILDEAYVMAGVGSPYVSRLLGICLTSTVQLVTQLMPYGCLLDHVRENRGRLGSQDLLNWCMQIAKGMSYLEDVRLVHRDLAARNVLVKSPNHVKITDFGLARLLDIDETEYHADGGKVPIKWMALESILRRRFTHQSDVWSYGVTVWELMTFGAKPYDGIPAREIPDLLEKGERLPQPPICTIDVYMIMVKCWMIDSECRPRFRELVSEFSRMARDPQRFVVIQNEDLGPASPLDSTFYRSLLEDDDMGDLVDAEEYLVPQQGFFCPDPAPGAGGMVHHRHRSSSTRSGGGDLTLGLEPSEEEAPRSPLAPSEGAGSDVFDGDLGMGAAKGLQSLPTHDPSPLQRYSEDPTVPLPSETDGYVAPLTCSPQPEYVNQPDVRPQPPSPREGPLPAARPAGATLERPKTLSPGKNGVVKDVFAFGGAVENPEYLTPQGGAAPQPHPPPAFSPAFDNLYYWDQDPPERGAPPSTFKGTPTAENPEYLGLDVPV
The nature of assay [3]: reduced viability of SK-BR-3 breast cancer cells – cell-based, 24 h, human, pilot screen (AID 572).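 Further: compound exposure lasted between 18 and 24 h rather than exactly 24 h; 100% = carrier-treated control wells.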 The following applies: SK-BR-3 viability, CellTiter-Glo luminescence, at 10 µM, stronger effect = lower value.
The nature of assay [4]: HUVEC growth inhibition – cell-based, human, primary screen (AID 575;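 active means viability at or below 30% in both replicate assays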;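 further: 100% = median of untreated cell wells with 0.1% DMSO on each plate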). The following applies: HUVEC proliferation, CellTiter-Glo luminescence, 72 h; at 10 µM; stronger effect = lower value.
The nature of assay [5]: H69AR cell proliferation blockers – human, duplicate replicates, primary screen (AID 580;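 active means viability at or under a set limit in both replicates, limit being median viability minus 3 SD, cut at about 48% in these data, passing the limit was not always enough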;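 further: 100% = mean luminescence of untreated wells and 0% = no signal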). The following applies: H69AR lung tumor cells viability, ATP luminescence, 72 h; at 10 µM; stronger effect = lower value.
The nature of assay [6]: MRP1 drug-resistance reversers in H69AR cells – cell-based, doxorubicin co-treatment, pilot screen (AID 601;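 active means viability loss from added drug above about 55%, and viability with drug at most 40%, in both replicates, limit read from the data, passing the limit was not always enough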). The settings on record: CellTiter-Glo, 72 h, at 10 µM; for differential viability (reversal): stronger effect = higher value.
Assay [7] is described as follows: yeast transport mutant growth inhibition pilot in 384-well plates, post-Golgi transport modulator project (AID 636; in the data active means inhibition above about 31%). The following applies: absorbance 615 nm, about 18 h, stronger effect = higher value.
The nature of assay [8]: growth suppression of yeast trafficking mutant, preliminary HTS, modulators of trafficking downstream of Golgi apparatus project, 1536-format plate, OD 615 nm (AID 637; in the data active means inhibition above about 30%). The following applies: yeast transport mutant growth, absorbance 615 nm, 18 h; stronger effect = higher value.
Assay [9] can be described thus: S. cerevisiae growth inhibition in permissive medium (OD615), pilot counter-assay for S. cerevisiae lifespan shortening project, permissive growth control (AID 705;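 active means growth inhibition above 25% in both replicates, a cutoff set 3 SD above the mean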). The settings on record: OD615, 24 h, at 10 µM, stronger effect = higher value.
Assay [10] can be described thus: S. cerevisiae growth inhibition in restrictive medium, OD615, pilot screen, restrictive growth control, yeast lifespan reduction project (AID 706;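 active means growth inhibition above a set limit, 3 SD over mean compound inhibition, in both replicates, cut at about 43% in these data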;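 further: modified DeaD lifespan yeast strain shifted to restrictive glucose medium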). The following applies: OD615, 48 h, at 10 µM, stronger effect = higher value.
Assay [11] can be described thus: doxorubicin toxicity protection in MRP-1 cells – H69AR cells, CellTiter-Glo, duplicate, MRP-1 activator project, pilot screen (AID 807;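 active means viability increase at or above a cutoff of the median across tested compounds plus 3 SD, cut at about 8.5% in these data, passing the limit was not always enough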;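 further: compound pretreatment 18-22 h then 72 h combined with doxorubicin; 0% = doxorubicin alone and 100% = vehicle without doxorubicin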). The settings on record: H69AR viability with doxorubicin, CellTiter-Glo luminescence; at 10 µM; stronger effect = higher value.
The nature of assay [12]: viability of HCT116 without oncogenic beta-catenin – human colon tumor cells, pilot screen (AID 823;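 active means cell viability at or below a set limit in both duplicate runs, the limit being the all-compound median minus 4 SD, cut at about 23% in these data, passing the limit was not always enough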;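 further: 0% = wells killed by 20 µM Hyamine and 100% = untreated DMSO cell wells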). The settings on record: HCT116 beta-catenin knockout viability, CellTiter-Glo, 60 h; at 10 µM; stronger effect = lower value.
Assay [13] in a line: viability of PTEN-null HCT116 cells – cell-based, HCT116 clonal line, CellTiter-Glo, pilot screen (AID 824;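 active means viability at or below 27.92% in each of two runs, the all-compound median minus 4 SD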;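 further: 0% = 20 µM Hyamine control and 100% = vehicle cell control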). The settings on record: HCT116 PTEN-deleted viability, 60 h, at 10 µM, stronger effect = lower value.
Assay [14] is described as follows: RAM pathway blockade in budding yeast – dse1pr::URA3 reporter, 5-FOA selection, pilot screen (AID 869;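 active means inhibition over a set limit, the all-compound mean plus 3 SD, in both replicate runs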;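 further: 0% = DMSO wells with no growth and 100% = 10 µM 1-NA-PP1 with full growth; RAM network block rescues cells from 5-FOA so hits raise OD615 growth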). The settings on record: S. cerevisiae dse1pr::URA3 5-FOA growth, OD615, 2 d; at 10 µM; stronger effect = higher value; strain carries analog-sensitive mutant Cbk1 kinase.
Assay [15] can be described thus: RAM signaling pathway blockade in yeast – S. cerevisiae, Pdr1DBD-CYC8 efflux-inhibited sensitized strain, primary screen (AID 1298;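 active means RAM network inhibition above 8.4% in each of two replicates, 3 SD over the compound average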;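 further: 0% = DMSO untreated cells without growth and 100% = 10 µM 1-NA-PP1 full growth; higher means more yeast growth rescued from 5-FOA killing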). The settings on record: S. cerevisiae cbk1-as DSE1-URA3 strain, 5-FOA growth OD615, 2 d; at 50 µM; stronger effect = higher value.
The mark [16] stands for this setting: H69AR cells + 2 uM doxorubicin, measured here: viability with 2 uM doxorubicin, stronger effect = lower value.
Where [17] appears, read: H69AR cells, compound alone cytotoxicity.

Molecules are shown by their SMILES. Inconclusive results are not listed. The source made the active and inactive calls.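 How the source made its calls, unless noted: active means viability at or below 10% of carrier control in both of two separate runs; inconclusive means viability at or below 10% in only one of the two runs; inactive means the rest.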

Regarding `Cn1c(SCC(=O)Nc2ccc(F)cc2)nnc1-c1cccnc1`, the viability is 93% in assay [1]; 93% (inactive) in assay [3]; 96.5% (inactive) in [4]; 104% (inactive) in [5]; 90.8% in [6] (setting [16]); 104% in assay [6] (setting [17]). The results for the viability in assay [12] and in [13] were 104% (inactive) and 101% (inactive), respectively. Moreover, the Her2 level in [2] is 106% (inactive). Moreover, in [6] (H69AR cells + 2 uM doxorubicin), the differential viability (reversal) was 12.8% (inactive). Besides, the inhibition in assay [7] is -3.87% (inactive); in assay [8], -2.5% (inactive); in assay [14] it was 0.43% (inactive). Moreover, the figures for the growth inhibition in assay [9] and in [10] were -8.06% (inactive) and 0.86% (inactive), respectively. The viability increase in assay [11] was 2.18% (inactive). In [15], the RAM network inhibition is 4.04% (inactive).

As to `CNC(=O)c1ccsc1NC(=O)c1ccccc1`, the viability is 88.5% in [1]; 88.5% (inactive) in assay [3]; 83.8% (inactive) in assay [4]; 80.8% (inactive) in assay [5]; 84.5% in [6] (setting [16]); 80.8% in [6] (setting [17]). Further, the viability in [12] was 102% (inactive); in [13], 95.2% (inactive). The Her2 level in assay [2] is 74% (inactive). Further, the differential viability (reversal) in assay [6] (H69AR cells + 2 uM doxorubicin) was -3.68% (inactive). The inhibition in assay [7] is -4.8% (inactive); in assay [8] it was -3.5% (inactive); in assay [14], 1.97% (inactive). In addition, the growth inhibition in [9] is 14.6% (inactive); in assay [10], 14.5% (inactive). Also, the viability increase in assay [11] was -0.77% (inactive). For the same compound, in assay [15], the RAM network inhibition is -1.39% (inactive).

As for `COC(=O)CSC1=C(C#N)C(c2ccc(F)cc2)CC(=O)N1` (stereo not drawn), the viability in assay [1] was 109%; in assay [3], 109% (inactive); in [4], 101% (inactive); in assay [5] it was 80.8% (inactive); in assay [6] (setting [16]), 80.6%; in [6] (setting [17]), 80.8%. Also, the viability in [12] is 100% (inactive); in [13], 95.9% (inactive). Besides, the Her2 level in assay [2] was 105% (inactive). In assay [6] (H69AR cells + 2 uM doxorubicin), the differential viability (reversal) was 0.195% (inactive). The inhibition was -4.93% (inactive) in assay [7], -4.75% (inactive) in [8] and 0.905% (inactive) in assay [14]. Also, the growth inhibition was 9% (inactive) in [9] and -15.4% (inactive) in assay [10]. Also, the viability increase in assay [11] is -0.35% (inactive). Further, in assay [15], the RAM network inhibition is -1.71% (inactive).

With `O=c1oc2ccccc2cc1NCc1ccccc1O`, the viability is 90.5% in assay [1]; 90.5% (inactive) in [3]; 79.2% (inactive) in assay [4]; 73.9% (inactive) in assay [5]; 87.4% in [6] (setting [16]); 73.9% in assay [6] (setting [17]). In addition, the viability is 91.2% (inactive) in assay [12] and 91.1% (inactive) in assay [13]. The Her2 level in assay [2] is 82% (inactive). Also, the differential viability (reversal) in [6] (H69AR cells + 2 uM doxorubicin) was -13.5% (inactive). Also, the inhibition in [7] was -2.56% (inactive); in [8] it was -0.5% (inactive); in assay [14], 1.91% (inactive). The figures for the growth inhibition in [9] and in assay [10] were -12.5% (inactive) and -15.2% (inactive), respectively. Besides, in assay [11], the viability increase was -6.51% (inactive). In addition, the RAM network inhibition in [15] was 1.22% (inactive).

With `Cn1c(=O)c2c(nc(SCCOc3ccc4ccc(=O)oc4c3)n2C)n(C)c1=O`, the viability in [1] is 98.5%; in [3], 98.5% (inactive); in assay [4], 102% (inactive); in assay [5], 104% (inactive); in assay [6] (setting [16]), 89.6%; in [6] (setting [17]), 104%. Further, the viability is 99% (inactive) in [12] and 103% (inactive) in assay [13]. The Her2 level in [2] is 91.5% (inactive). In assay [6] (H69AR cells + 2 uM doxorubicin), the differential viability (reversal) was 14.3% (inactive). Also, the inhibition in assay [7] was -2.93% (inactive); in assay [8], -1.97% (inactive); in [14], 0.27% (inactive). Also, the figures for the growth inhibition in assay [9] and in assay [10] were -4.61% (inactive) and 1.18% (inactive), respectively. Also, in assay [11], the viability increase is 1.22% (inactive). Also, the RAM network inhibition in assay [15] is 2.41% (inactive).

As to `CCOCC(=O)Nc1nc2c(s1)C(=O)CC(C)(C)C2`, the viability in assay [1] was 80.5%; in assay [3], 80.5% (inactive); in [4] it was 97% (inactive); in assay [5], 83.7% (inactive); in [6] (setting [16]) it was 90.3%; in [6] (setting [17]) it was 83.7%. In addition, the viability in assay [12] was 97.3% (inactive); in [13], 93% (inactive). The Her2 level in [2] is 108% (inactive). Further, the differential viability (reversal) in assay [6] (H69AR cells + 2 uM doxorubicin) was -6.59% (inactive). Also, the inhibition was -7.73% (inactive) in assay [7], 1.5% (inactive) in [8] and 2.79% (inactive) in assay [14]. The growth inhibition in assay [9] was -16.7% (inactive); in [10], -21% (inactive). Further, the viability increase in assay [11] is -2.68% (inactive). Also, in assay [15], the RAM network inhibition was 0.05% (inactive).

Take `CCOC(=O)C1CCCN(C(=O)c2cn(C)c(=O)c3cc(OC)c(OC)cc23)C1` (stereo not drawn): the viability in assay [1] was 96.5%; in [3], 96.5% (inactive); in [4], 94.2% (inactive); in assay [5], 91% (inactive); in [6] (setting [16]), 101%; in [6] (setting [17]) it was 91%. Moreover, the values for the viability in assay [12] and in assay [13] were 97% (inactive) and 90.7% (inactive), respectively. For the same compound, in [2], the Her2 level is 99.5% (inactive). The differential viability (reversal) in assay [6] (H69AR cells + 2 uM doxorubicin) was -9.49% (inactive). The results for the inhibition in assay [7], in assay [8] and in assay [14] were -3.38% (inactive), 4.43% (inactive) and 1.17% (inactive), respectively. Also, the growth inhibition in assay [9] was -11.5% (inactive); in [10], -4.87% (inactive). In addition, the viability increase in assay [11] was -3.62% (inactive). Moreover, the RAM network inhibition in assay [15] was 1.13% (inactive).

In the case of `CS(=O)(=O)N(Cc1ccco1)CC(O)Cn1c2ccccc2c2ccccc21` (stereo not drawn), the viability was 93.5% in [1]; 93.5% (inactive) in assay [3]; 76.8% (inactive) in assay [4]; 80.5% (inactive) in assay [5]; 83.4% in [6] (setting [16]); 80.5% in assay [6] (setting [17]). Besides, the values for the viability in assay [12] and in [13] were 72.2% (inactive) and 74.5% (inactive), respectively. Moreover, the Her2 level in assay [2] was 71.5% (inactive). The differential viability (reversal) in assay [6] (H69AR cells + 2 uM doxorubicin) was -2.92% (inactive). Besides, the inhibition is -3.9% (inactive) in assay [7], -4.5% (inactive) in assay [8] and 1.9% (inactive) in assay [14]. Further, the growth inhibition in assay [9] was -6.72% (inactive); in assay [10] it was -1.61% (inactive). The viability increase in assay [11] is -4.51% (inactive). For the same compound, the RAM network inhibition in [15] was 1.64% (inactive).

Turning to `O=C(C1CCCN(S(=O)(=O)c2cccnc2)C1)N1CCn2c1nc1ccccc12` (stereo not drawn), the viability in assay [1] is 90.5%; in assay [3] it was 90.5% (inactive); in assay [4], 105% (inactive); in assay [5], 95.8% (inactive); in [6] (setting [16]), 86.1%; in [6] (setting [17]) it was 95.8%. The viability was 101% (inactive) in assay [12] and 99.3% (inactive) in [13]. For the same compound, in assay [2], the Her2 level was 103% (inactive). The differential viability (reversal) in assay [6] (H69AR cells + 2 uM doxorubicin) is 9.65% (inactive). The values for the inhibition in assay [7], in assay [8] and in assay [14] were 0.51% (inactive), -0.33% (inactive) and 0.46% (inactive), respectively. The values for the growth inhibition in assay [9] and in assay [10] were 5.56% (inactive) and 4.04% (inactive), respectively. Moreover, in assay [11], the viability increase is 0.72% (inactive). Moreover, the RAM network inhibition in assay [15] was 1.55% (inactive).
